# Data as given in PubChem BioAssay AID1508600 (Functional Genomics Laboratory (NCATS/FGL), 2020).
# About 3,700 (7%) of roughly 53,000 sequences were called active. Shown is part of a subset that was picked to be rich in actives. Unmarked numbers belong to inactive results.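 How the source made its calls: active means gene knockdowns whose robust z-score for IL-1 alpha signal is at least 2 or at most -2, so actives lie on both sides; inactive means the rest.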
# Assay: Components of the Cytosolic LPS Sensing Pathway: Gene Identification via Genome-wide siRNA Screen;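 further: robust z of the log signal after scaling to non-targeting control siRNA wells of the plate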
# Conditions: RAW264.7 macrophages, IL-1a HTRF, actives lie on both sides, screened at 100 nM (by protocol), cells primed 5 h with Pam3CSK4 first
# Outline: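 Knockdown: 100 nM siRNA, 48h, RAW264.7. Stimulation: Pam3CSK4 5 h, then LipidA via TransIT-TKO 24 h. Output: supernatant IL-1a HTRF, negative-control-normalized, log robust z-score; viability by CellTiter-Glo.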
row,Sequence,z-score
1,GGGUCAGUGUGGAGAGUACTT against Col13a1,0.679
2,CCUACUACACCACUUGGGUTT against Dpm2,0.365
3,GCUAAUUCAUGAAUUGAUGTT against Ofd1,1.01
4,UACCAGAAGUACCUGUCCCTT against Lbx1,3.33 (active)
5,GCACCUCUUGGACAAAAUUTT against Tsc1,-1.59
6,GGAUUUCUUCCAGAAGAUGTT against Grhpr,-1.54
7,GGCUUUUCUAGUUCCUCAATT against Pdzd7,-2.01 (active)
8,GGAAUGUUUGGUGCUAUGATT against Flvcr2,3.4 (active)
9,GGAGCUAAAUGGCUCUGAUTT against Boc,2.98 (active)
10,AGGAAAGAAAAUAUGCUGATT against Cox17,1.12
11,GGUGGUGGAGAAGAUAGGATT against Pax8,-1.05
12,GCUCGUGGCAUGUCUCUAUTT against Doc2g,0.379
13,GGAUUAGCCUGGUCCUUUUTT against Dusp14,0.989
14,GGUCCCUAGCACUAUUUUUTT against Hes6,1.04
15,CCACCAAGGAGACAUAGAUTT against Nans,2.85 (active)
16,GGAGAUCUAUUGGAUCCAUTT against Trim12a,0.337
17,GGCAGACAGAGGGUAAAAATT against Slc24a1,-0.956
18,GGGCUUUGGACAUCUCCUATT against Serpina3c,-1.98
19,GGAGAAGGUUCACUCUGAUTT against Traf1,-0.666
20,GGUAUGUAACGGUAUUUAATT against Gja1,2.66 (active)
21,GGUGAUUCAACUCACUUGUTT against Olfr1353,-1.33
22,CCAAAACAUUAACCUGAAGTT against Pla2g6,-2.34 (active)

row,Sequence,z-score
1,GGUAGAAACUGACCACAUATT against Aifm1,0.917
2,GGGACUGUACCCAGUUUAATT against Ccl27a,1.62
3,GGAGACUAAGGAGGUUUAUTT against Ruvbl1,0.494
4,GGGAUAUCCUACCAGGUCATT against Ppard,-1.24
5,GCUGGAAUACGUUGAUAUATT against Kcnab3,3.68 (active)
6,GGUGUACCAGAAUGAGAAGTT against Akr1b3,0.611
7,GGAGAAUGAAGAGUUAGACTT against Nfu1,0.608
8,CCAAAAUCGGGAAAGGAAATT against Ldb2,-0.00816
9,CCUGAUCUUGCACUCGAUGTT against Tbx6,0.422
10,GCAUUCAUACAUGUAACAGTT against Wdr70,0.336
11,CCUAUCAUGUUAAAAACAGTT against Grem2,-1.13
12,GGAACUUGUUUCAUAUCGUTT against Scfd1,0.839
13,GGUUGUUCGUGGACACUACTT against Rpl26,-0.404
14,CCAUGGUUACCGUGUACUATT against Olfr1513,-0.312
15,GCCUUUUAGCUGUUCAGGATT against Nlrc5,1.83
16,GCAAAUGACUUCCAACAAUTT against Uqcrq,3.84 (active)
17,GGCAUAGUGAAUUUAGUCUTT against Iqub,0.526
18,GGAAGUGGUCCACCUGAUCTT against Mms19,-0.324
19,GCACAACCAAUUACGUGGCTT against Gpnmb,-0.149
20,CGAGUGUUCCUCCAAGUGCTT against Fhl5,0.384
21,GCAAUGUCGCCAAACGUAATT against Ikzf1,0.457
22,GGACUUUGUAACUAAUACCTT against Slco2b1,0.914

row,Sequence,z-score
1,CCAUUACAUCCAUUUGAUUTT against Cfap206,0.328
2,GGAAUUCUUCAUCCAUGGATT against Olfr570,-2.66 (active)
3,GGCACUUCAAGGAGUUUUUTT against Lig4,3.25 (active)
4,GACAGAGGAAUUUGUCUCCTT against Olfr1120,2.1 (active)
5,GGAAGAUCGAGAAUGUUCCTT against Ppih,0.174
6,GGAGAAGAGGACAGAAGCCTT against Akt1s1,0.757
7,GCUGCAAUAGUCACUGGAGTT against H2-K1,0.115
8,GGAUAACCUAUCGAAUCUCTT against Dsg4,1.26
9,GCCACUCACUAUGCUACUCTT against Pnpla2,-2.62 (active)
10,GGCAUCCAAUCCUGUGGAGTT against Bcl11a,-0.62
11,CACUGCUGUAAUCCCUAUGTT against Olfr1002,0.4
12,AUCUCUCGGUGGUGGACUGTT against Olfr1474,0.583
13,CCCACUGUGAAGAGAGGCATT against Xlr3c,-1.41
14,GCUCAAGAGUCUAACUCCCTT against Serinc4,0.558
15,CCUACUGGAGUCUCCUCUUTT against Tmem116,0.36
16,CCAAUUGGAAUCCCAUUUUTT against Cd47,-0.273
17,GGGAUUUCGAGAGACUAGCTT against Dock9,-0.487
18,GGCAGAUGAUCCCGGGAUUTT against Clvs1,0.545
19,GCAAAACAUUUCCUGUCUGTT against Zfp316,-0.555
20,GGAAUCUAUGAACAUGUUUTT against Pcdh12,-0.433
21,CCUUAACAUGUUUCAUCUATT against Sap30,0.584
22,GGCAUUAGAGCAGAGUCGUTT against Trmu,-1.29

row,Sequence,z-score
1,GUCCUAAAACGAGUGAGAGTT against Trib3,-0.793
2,GGAAACCUUUACCAUAAACTT against Epdr1,-2.35 (active)
3,GGAUUCUUCAUUUCUAGUGTT against C1qtnf6,0.231
4,GGUCAAGUCACUGGUGACGTT against Fabp3,-1.73
5,GGUGAAAUGGAUCGUCCUCTT against Nme8,-0.926
6,GGAAAGAAGCAACCACUUCTT against 4833439L19Rik,0.403
7,GGCAGUACUGUCCAGAUGATT against Gsdma2,-2.12 (active)
8,GCCCAUUAUGGUUAAAGAATT against Ccnb3,-0.311
9,CCUGAGAUUGGGAAAUUCUTT against Engase,2.02 (active)
10,GGAUGAAGACAGUCAAAUGTT against Lypd3,0.261
11,GCGUGGAGAACCGUUAAUCTT against Shroom3,0.845
12,CCUUCUCCUCGUGCAAGUATT against Cort,2.05 (active)
13,CCAGUCCUACUUAGCAAAGTT against Lrrc75a,-1.48
14,GGUCCAAAAGUUGUUUCAATT against Oga,3.12 (active)
15,CGUUUGAUACCAAAGAUUUTT against Onecut3,-1.12
16,GGAACAAGGCUUUUUCCACTT against Olfr481,0.566
17,GGCAAUGUCUUCUCCAAUATT against Dedd,-0.652
18,GGAUGUGUUAUCGGUGCUCTT against Mup21,-0.303
19,GGACUAAACAGAUUCACUATT against Rnase9,-2.42 (active)
20,GAUAACAAGCAUCUCAUGUTT against Krtap6-5,-0.411
21,GGUACAGUGUCAUCAUGAATT against Olfr460,-0.456
22,GCGCAAUAAUCAGACGGUUTT against Zhx2,-0.624

row,Sequence,z-score
1,CGGGAGUAUCUGCUUCAGUTT against Ndufb4,0.336
2,GGUGAGCAAGAACAAAAAGTT against Chil6,-0.71
3,GGGUGAAGAGAGAUGAAAATT against Krt82,1.64
4,GCCGCAUUGAGUACAUGGUTT against Ap1m1,1.9
5,CCGUAUGAACGUGUGAUAATT against Rasef,0.142
6,GGUGACAACACUUGUCAACTT against Ctnna2,-0.551
7,GGAUUAAGUGGUCAAAUGATT against Ugt2b36,-0.62
8,GGGCCAAUUCUGAAACUUGTT against Il1f5,0.669
9,GGAUUCAGGCUGGAAAAUATT against Clrn1,-1.04
10,GUGAUUGGGAACCUGUUUATT against Paqr6,-1.35
11,GGGACAUUUCUAUUAGAAUTT against Snx24,-0.95
12,GCUACCAUUUGAUCAGUUUTT against Entpd1,0.665
13,GCCAACGAGAGUAAACACGTT against 5930403N24Rik,-0.0706
14,GGCUCAAAGACUGAAUCCCTT against Recql4,0.309
15,GCCUCUCUGGUGAACUUAGTT against Ccar1,0.0406
16,CCUCUUCUUGUUUCAAGGGTT against Piezo2,0.062
17,CCAGAAAACUCAGUUUGAATT against Magi3,0.518
18,GAUGGUGUCUAGUGAGAGCTT against Oxct2b,-2.01 (active)
19,GGCCAGAACUGUUCCAAUUTT against Cilp,1.15
20,GGAAAAAAAUGCUGUAUACTT against Insm1,-0.599
